Most compounds without a hit are left out; they make up all but 1.3% or so of the library.
PvdQ inh: P. aeruginosa PvdQ acylase inhibitors, primary screen, biochemical, fluorescence, plate reader and imaging, single point; purified PvdQ acylase; PvdQ acylase [Pseudomonas aeruginosa LESB58]; hit rate 0.063% among 340,000; inhibition, % at 10 µM; in the data active = inhibition above about 30%, passing the limit was not always enough
HTR5A inv ag: HTR5A inverse agonists in luminescence cell assay, primary screen, counter-screen for OPRM1-OPRD1 heterodimer inverse agonist project, full-deck HTS | inhibition, % at 9.3 µM | hit rate 0.083% among 340,000 | HTR5A cell line, inverse agonism | AID 504634, 2011 | 5-hydroxytryptamine receptor 5A (Homo sapiens), P47898; in the data active = inhibition mostly above about 23%, no sharp cut-off; inactive = mostly below about 18%
Target sequence (P47898 whole entry, looked up): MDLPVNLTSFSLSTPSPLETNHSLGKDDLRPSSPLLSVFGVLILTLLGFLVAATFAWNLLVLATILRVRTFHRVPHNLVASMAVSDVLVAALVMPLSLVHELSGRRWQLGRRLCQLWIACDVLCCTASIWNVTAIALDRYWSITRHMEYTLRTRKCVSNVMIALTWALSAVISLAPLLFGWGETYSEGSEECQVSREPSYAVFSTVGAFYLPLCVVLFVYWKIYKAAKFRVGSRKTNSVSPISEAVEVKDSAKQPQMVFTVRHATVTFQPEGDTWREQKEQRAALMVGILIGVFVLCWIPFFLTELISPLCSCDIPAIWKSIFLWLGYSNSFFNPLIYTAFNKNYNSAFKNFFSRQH
MOR-DOR ag: agonists of OPRM1-OPRD1 heterodimerization, primary screen, cell-based, luminescence; Mu-type opioid receptor (Homo sapiens) + Delta-type opioid receptor (Homo sapiens), …; cells; activation, % at 9.3 µM; hit rate 0.3% among 340,000; AID 504326, 2011
HTR5A ag ctr: HTR5A agonists in luminescence cell assay, primary screen, counter-screen for OPRM1-OPRD1 heterodimer agonist project, full-deck HTS. cell-based. activation, % at 9.3 µM. hit rate 0.61% among 340,000; in the data active = activation mostly above about 9.5%, no sharp cut-off; inactive = mostly below about 7.6%
MOR-DOR inv ag: inverse agonists of MOR-DOR heterodimerization, primary screen, cell-based, luminescence; hit rate 0.21% among 340,000; AID 504357, 2011; Mu-type opioid receptor (Homo sapiens) + Delta-type opioid receptor (Homo sapiens), …; inhibition, % at 9.3 µM; cell-based MOR-DOR heterodimer luminescence, inverse agonism; in the data active = inhibition above about 22%, passing the limit was not always enough
CR mimetic SO: reduction of superoxide in aged yeast, primary screen, HTS; superoxide response (% of plate mean), % at 10 µM; AID 2690, 2010; hit rate 0.18% among 330,000; S. cerevisiae aged cells, superoxide DHE fluorescence; hits give low values;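 active = superoxide response under a set limit, about three screen SD below normal, cut at about 65% in these data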;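 note: yeast aged for seven days with compound at 30 °C before DHE staining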
MOR-DOR ag conf: agonists of MOR-DOR heterodimerization, confirmation, cell-based, luminescence; cells, luminescence complementation; activation, % at 9.3 µM; shares compounds with MOR-DOR ag; hit rate 45% among 830
HTR5A ag counter: HTR5A agonists in cells, counter-screen for OPRM1-OPRD1 heterodimer agonist project, cell-based, luminescence; shares compounds with MOR-DOR ag; AID 504905, 2011; activation, % at 9.3 µM; HTR5A agonist counterscreen; hit rate 8% among 830; in the data active = activation above about 17%
Of the large screens only hits and unclear results are named; the others gave an inactive call (follow-up assays come after a bar, where shown). Cut-off read from the data, not from the text of the source, unless noted: active = activation above about 18%; inactive = the rest.

COc1ccc(CC(NC(C)=O)C(=O)NC2CCN(C(=O)c3ccccc3F)CC2)cc1 (stereo unspecified)	none
COc1ccc(C(=O)Nc2ccccc2N2CCN(C(=O)c3ccccc3)CC2)cc1Br	none
CCN1C(c2ccccc2)=C(c2ccccc2)S/C1=C/C=C1\SC(=S)N(C)C1=O	MOR-DOR ag 48 (no result: CR mimetic SO) | MOR-DOR ag conf 441 | HTR5A ag counter 29
CC(=O)NC12CC3CC(C1)CC(C(=O)N1CCN(S(=O)(=O)c4cccc([N+](=O)[O-])c4)CC1)(C3)C2	none (no result: CR mimetic SO)
c1ccc(CN2CCN(C(c3ccccc3)c3ccccc3)CC2)cc1	MOR-DOR ag 26 | MOR-DOR ag conf 19 | HTR5A ag counter inactive
Cn1c(CN2CCN(c3cccc(Cl)c3)CC2)nc2ccccc21	MOR-DOR ag 29 | MOR-DOR ag conf 124 | HTR5A ag counter inactive
CC(=O)N1c2ccc(S(=O)(=O)NCC3CCC(C(=O)N4CCC(C)CC4)CC3)cc2CC1C (stereo unspecified)	none
CCOc1ccccc1C1c2[nH]c3ccccc3c2C[C@H]2C(=O)N(C3CCN(Cc4ccccc4)CC3)CC(=O)N12 (stereo partly specified)	none
Cc1ccccc1/C=N/Nc1ccnc2cc(Cl)ccc12	MOR-DOR ag 21 | MOR-DOR ag conf 22 | HTR5A ag counter inactive
CCOC(=O)C1=C(CN2CC(C)CC(C)C2)NC(=O)NC1c1ccc2c(c1)OCO2 (stereo unspecified)	MOR-DOR ag 26 | MOR-DOR ag conf 24 | HTR5A ag counter inactive
COc1ccc(-n2cc(CNCc3cccnc3)c(-c3cccc(F)c3)n2)cc1	MOR-DOR ag 55 | MOR-DOR ag conf 404 | HTR5A ag counter inactive
COc1cc(NC(=O)CN2CCN(CC(=O)Nc3ccccc3OC)CC2)cc(OC)c1	none
COc1ccc(-c2nn(-c3ccccc3C)cc2CNCc2cccnc2)cc1F	MOR-DOR ag 72 | MOR-DOR ag conf 134 | HTR5A ag counter inactive
CN(C)/C=C/C(=O)c1ccc(OCCN(C)c2ccccn2)cc1	MOR-DOR ag 20 | MOR-DOR ag conf inactive | HTR5A ag counter inactive
N#CCCN1CCN(C2=NC(=O)/C(=C\c3cccs3)S2)CC1	none
Cc1nc2cc(NC(=O)c3ccc([N+](=O)[O-])s3)ccc2s1	MOR-DOR ag 30 | MOR-DOR ag conf inactive | HTR5A ag counter inactive
Cc1ccc(NC(=O)Cn2nnc(C(=O)NCCc3ccccc3)c2N)c(C)c1	none
COc1ccc2c(c1)CC(C(=O)Nc1ccc(Cl)cc1)/C(=N/O)O2 (stereo unspecified)	none
COc1ccc(C2CC(c3cccs3)=NN2C(=O)CCl)cc1OC (stereo unspecified)	none
COc1ccc(CNC[C@@H](CCCCN(C)Cc2ccc(OC)cc2)N2C[C@H](c3ccccc3)N(CCc3ccc(Cl)c(Cl)c3)C(=O)C2=O)cc1	MOR-DOR ag 81, HTR5A ag ctr 21 (no result: CR mimetic SO) | MOR-DOR ag conf 127 | HTR5A ag counter 33
CCc1cccc(C)c1NC(=S)NCC(c1cccnc1)N(C)C (stereo unspecified)	MOR-DOR ag 139 | MOR-DOR ag conf 129 | HTR5A ag counter inactive
Cc1ccccc1N1CC(O)(c2ccccc2)[N+]2=C1SCC2 (stereo unspecified)	MOR-DOR ag 218 | MOR-DOR ag conf 223 | HTR5A ag counter inactive
CCOc1ccc(/C=N/NC(=O)CC(=O)Nc2ccc(Cl)c(Cl)c2)cc1	MOR-DOR ag 21 | MOR-DOR ag conf inactive | HTR5A ag counter inactive
c1ccc(-c2cc(NCCN3CCCCC3)c3ccccc3n2)cc1	none
CCOC(=O)c1ccccc1NC(=O)COC(=O)C1CC(=O)N(CCc2ccccc2)C1 (stereo unspecified)	none
CSC(=Nc1ccccc1)N=C(SCc1ccccc1)N(C)C	MOR-DOR ag 76 (no result: CR mimetic SO) | MOR-DOR ag conf 38 | HTR5A ag counter inactive
Cc1nnsc1-c1c(C(=O)N2CCOCC2)c(C)nn1-c1ccccc1	none
Cc1cccc(NC(=S)N(Cc2ccc(Br)cc2)Cc2ccc(C(=O)O)cc2)c1	none
CC(=O)n1cc(N(C(=O)CCl)c2ccc(Cl)cc2)c2ccccc21	none (no result: PvdQ inh, HTR5A inv ag, MOR-DOR ag, HTR5A ag ctr, MOR-DOR inv ag)
CCOC(=O)C1(CCOc2ccccc2)CCN(Cc2cccc(OC)c2)CC1	MOR-DOR ag 19 | MOR-DOR ag conf inactive | HTR5A ag counter 93
O=C(CCS(=O)(=O)Cc1ccccc1F)NCCc1ccc(Cl)cc1	none
Cc1ccc(Cn2ccsc2=NC(=O)COC(=O)c2ccc(NC(=O)CC#N)cc2)cc1	none
Cc1ccc(C2(O)CN(c3ccccc3C)C3=[N+]2CCS3)cc1 (stereo unspecified)	MOR-DOR ag 349 | MOR-DOR ag conf 373 | HTR5A ag counter inactive
Cc1c(CN2CCC(n3nccc3NC(=O)C3CC3)CC2)[nH]c2ccccc12	MOR-DOR ag 45 | MOR-DOR ag conf inactive | HTR5A ag counter 31
O=C(N/N=C/c1ccccc1)c1[nH]ncc1Br	none
COc1ccccc1N(C)S(=O)(=O)c1ccc(C(=O)N(C)Cc2ccc(OC(F)F)cc2)cc1	none (no result: CR mimetic SO)
Cn1c(=O)[nH]c(=O)c2[nH]c(CO)nc21	none (no result: CR mimetic SO)
CCOc1ccc(NC(=S)Nc2ccc3nsnc3c2)cc1	MOR-DOR ag 22 | MOR-DOR ag conf inactive | HTR5A ag counter inactive
CSCCC(NS(=O)(=O)c1ccc(C)cc1)C(=O)N1CCN(C(c2ccccc2)c2ccccc2)CC1 (stereo unspecified)	MOR-DOR ag 57 | MOR-DOR ag conf inactive | HTR5A ag counter inactive
CCOc1cc(C)c(S(=O)(=O)Nc2ccc(F)cc2)cc1C	MOR-DOR ag 19 | MOR-DOR ag conf inactive | HTR5A ag counter inactive
O=C(NCCO)C(=O)Nc1cc2c3c(c1)CCN3C(=O)CC2	none
CCOC(=O)C1(CC2CCCCO2)CCN(Cc2ccc(OC)cc2F)CC1 (stereo unspecified)	MOR-DOR ag 48 | MOR-DOR ag conf 59 | HTR5A ag counter inactive
NC1=C(Br)C(=O)c2ncccc2C1=O	MOR-DOR ag 20 (no result: CR mimetic SO) | MOR-DOR ag conf inactive | HTR5A ag counter inactive
Cc1ccc(OCCOc2ccc(Br)cc2/C=N\NC(N)=O)cc1	MOR-DOR ag 20 | MOR-DOR ag conf inactive | HTR5A ag counter 71
O=C(c1ccc(CNS(=O)(=O)c2ccccc2)cc1)N1CCN(c2ccccn2)CC1	none
COc1cccc(C2NC(=O)CCC2[N+](=O)[O-])c1OC (stereo unspecified)	none
